Screening data as filed in PubChem.
Gli-Sufu block = blocks Gli-Sufu signaling in a luciferase reporter. Sufu-KO-LIGHT fibroblasts, Gli luciferase reporter luminescence. inhibition, % at 5 µM. actives 0.74% (n = 340,000);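 active means inhibition above about 55%, limit read from the data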
COUP-TFII inh = NR2F2 (human) inhibition, primary screen; inhibition, % at 8.6 µM; HEK293T NGFI-A luciferase reporter, luminescence; AID 686940; actives 0.7% (n = 370,000);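 active means inhibition above a per-plate cutoff, mean inhibition of test wells between control levels plus 3 SD, cut at about 38% in these data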;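 further: cells cotransfected with COUP-TFII expression vector driving the NGFI-A reporter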
Target sequence (P24468 whole entry, looked up): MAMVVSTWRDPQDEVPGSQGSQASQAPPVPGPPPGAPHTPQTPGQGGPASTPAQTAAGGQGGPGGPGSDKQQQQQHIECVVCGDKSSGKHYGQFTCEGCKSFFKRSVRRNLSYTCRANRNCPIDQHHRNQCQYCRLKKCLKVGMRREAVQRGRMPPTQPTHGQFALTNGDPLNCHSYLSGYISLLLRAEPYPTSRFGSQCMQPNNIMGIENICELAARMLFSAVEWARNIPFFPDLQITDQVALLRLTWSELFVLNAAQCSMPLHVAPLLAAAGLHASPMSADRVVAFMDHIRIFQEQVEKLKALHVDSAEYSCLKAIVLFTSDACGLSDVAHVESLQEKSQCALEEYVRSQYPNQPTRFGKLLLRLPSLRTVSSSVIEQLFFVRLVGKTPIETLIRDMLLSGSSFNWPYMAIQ
SRC3 inh = inhibits human SRC3 coactivator; Q9Y6Q9; HEK293 GAL4-SRC3 luciferase reporter, luminescence; inhibition, % at 3.6 µM; actives 0.17% (n = 360,000); AID 588352;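 active means inhibition above a per-campaign cutoff, the mean of all compounds plus 3 SD, cut at about 60% in these data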;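 further: higher means less SRC3-driven luciferase light from the GAL4 reporter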
NCOA1 inh = inhibits human SRC1 coactivator; Q15788; HEK293 GAL4-SRC1 luciferase reporter, luminescence; inhibition, % at 3.6 µM; actives 0.12% (n = 360,000); AID 588354;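 active means inhibition above the campaign mean plus 3 SD, with each screening campaign given its own cutoff, cut at about 60% in these data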
LRH-1 inv ag = inverse agonists of human LRH-1 (NR5A2). O00482. actives 0.13% (n = 360,000). inhibition, % at 3.6 µM. HEK293T StAR-luciferase reporter, LRH-1 transfected, 24 h. AID 602396;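 active means inhibition above the mean inhibition of all tested compounds plus 3 SD, cut at about 73% in these data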
SRC2 inh = inhibits human steroid receptor coactivator 2. Q15596. HEK293 GAL4-SRC2 luciferase reporter, luminescence. inhibition, % at 9 µM. actives 0.17% (n = 370,000). AID 651957;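 active means inhibition above the mean inhibition of all tested compounds plus 3 SD, set per campaign, cut at about 52% in these data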
Hits are given with their value; n = inactive; x = no result given; ! = not confirmed by another sample. Most compounds without a hit are left out; they make up all but 1.3% or so of the library.

SMILES | Gli-Sufu block | COUP-TFII inh | SRC3 inh | NCOA1 inh | LRH-1 inv ag | SRC2 inh
O=C(Nc1ccc(Cl)c(S(=O)(=O)N2CCOCC2)c1)c1ccc(OCC2CCCO2)cc1 (stereo not drawn) | n | x | 73 | n | n | x
C/C(=N\Nc1ccc2nncn2n1)c1ccccn1 | 74 | n | 76 | 73 | n | n
Cc1noc(C)c1S(=O)(=O)N1CCCc2nc(-c3ccc(Br)cc3)ccc21 | x | n | x | x | x | n
COc1cccc2c1C(=O)c1c(O)c3c(c(O)c1C2=O)CC(O)(C(C)=O)CC3OC1CC(O)C(O)C(C)O1 (stereo not drawn) | 55 | n | n | n | n | n
C=C(NC(=O)C(=C)NC(=O)c1csc(C2=NC3c4csc(n4)C4NC(=O)c5csc(n5)C(C(C)(O)C(C)O)NC(=O)C5CSC(=N5)/C(=C/C)NC(=O)C(C(C)O)NC(=O)c5csc(n5)C3(CC2)NC(=O)C(C)NC(=O)C(=C)NC(=O)C(=C)NC(=O)C(C(C)C)NC2C=Cc3c(C(C)O)cc(nc3C2O)C(=O)OC4C)n1)C(N)=O (stereo not drawn) | 66 | 42 | n | n | n | n
O=c1[nH]cnc2c1nnn2C1OC(CO)C(O)C1O (stereo not drawn) | x | n | n | n | 85 | n
Cc1oc(-c2ccc(Cl)cc2)nc1CN1CCC(C(=O)N2CCN(Cc3ccccc3)CC2)CC1 | n | 39 | n | n | n | n
COC(=O)c1cn(NC(=O)c2cc([N+](=O)[O-])ccc2F)c(=O)c2ccccc12 | n | n | 78 | 70 | 76 | 59
O=C(NS(=O)(=O)c1ccccc1[N+](=O)[O-])[C@H]1O[C@@H](n2ccc(=O)[nH]c2=O)[C@H](O)[C@@H]1O | x | n | x | x | x | n
CC1(C(=O)NS(=O)(=O)c2ccc(F)cc2F)CCN1C(=O)Cc1cc(F)ccc1F (stereo not drawn) | x | n | n | n | n | n
COC(=O)c1ccc2nc(-c3ccco3)c(Cc3ccccc3OC)n2c1 | x | n | x | x | x | n
CC(=O)N(C)C1=C(N2CCOCC2)C(=O)c2ccccc2C1=O | n | x | 87 | 85 | 100 | x
COc1ccc2nc(-c3ccccn3)[nH]c2c1 | n | n | n | n | n | n
O=c1[nH]c(=O)n([C@H]2C[C@H](O)[C@@H](CO)O2)cc1F | n | n | 67 | 66 | n | n
Cc1cc(/C=C2/SC(=S)N(c3cccc(C(F)(F)F)c3)C2=O)c(C)n1-c1cccnc1 | 71 | x | n | n | n | x
O=C(Cn1c(=O)cnc2ccccc21)N1CCN(S(=O)(=O)c2cccc([N+](=O)[O-])c2)CC1 | n | n | n | n | n | n
O=C(O)C1CC=CCC1C(=O)Nc1ccc2c(c1)OCCO2 (stereo not drawn) | n | n | n | n | n | 56
COc1cc(CNc2ncnc3c2[nH]c2ccc(C)cc23)cc(OC)c1 | n | n | n | n | n | n
COc1ccc(S(=O)(=O)N2CCCCCC2)cc1C(=O)N1CCCCC1 | n | n | n | n | n | n
CCc1nnc(NC(=O)c2cccc(C(=O)Nc3nnc(CC)s3)n2)s1 | 85 | n | n | n | n | n
Cn1c(=O)c2cc(NC(=O)CCc3ccc(O)cc3)ccc2n1Cc1cccc(C(F)(F)F)c1 | x | n | n | n | 74 | n
Nc1c(C(=O)N2CCN(c3ccccc3)CC2)nnn1Cc1ccc(Cl)cc1 | x | n | x | x | x | n
Cn1c(/C=C/c2ccc(Cl)cc2Cl)c([N+](=O)[O-])c(=O)n(C)c1=O | n | n | 75 | n | n | n
O=C(/C=C(\Nc1cccc(Cl)c1)c1ccccc1)c1ccccc1 | x | n | x | x | x | n
CCOC(=O)N1CCN(C(=O)c2ccc3c(c2)N(CC)CCS3)CC1 | n | n | n | n | n | n
SMILES | Gli-Sufu block | COUP-TFII inh | SRC3 inh | NCOA1 inh | LRH-1 inv ag | SRC2 inh
C[C@@H]1CN([C@@H](C)CO)C(=O)Cc2cc(NC(=O)Nc3ccc4c(c3)OCO4)ccc2O[C@@H]1CN(C)C(=O)NC1CCCCC1 | n | n | n | n | n | n
O=C(Nc1ccc2c(c1)Cc1ccccc1-2)NC1CCCCN(Cc2ccc(Cl)cc2)C1=O (stereo not drawn) | x | n | x | x | x | n
Cc1cc(/C=C2\SC(=S)N(Cc3ccco3)C2=O)c(C)n1-c1cccnc1 | n | n | n | n | n | n
O=[N+]([O-])c1cc(CN2CCN(c3ccccc3)CC2)c(O)c2ncccc12 | 80 | n | n | n | n | n
COc1ccccc1-n1cc([C@@H]2C[C@H]3CN(c4ccccc4)C(=O)[C@]34CCCN24)cn1 | n | n | 64 | n | n | n
O=C(c1cc(COc2ccc(F)cc2Cl)on1)N1CCCCCC1 | n | n | n | n | n | n
COc1cccc(C(=O)N[C@H](C(=O)N2CCC[C@H]2C(=O)NC2CCCC2)C2CCCCC2)c1 | x | n | x | x | x | n
CCOc1ccc(Oc2ccc(C(F)(F)F)cc2NC(=O)C2=COCCO2)cc1 | n | n | n | n | n | n
CCOc1ccc(NC(=O)CCn2ccnc2)cc1 | n | n | n | n | n | n
O=C(Nc1ccc(NC(=O)c2ccco2)cc1)c1ccc2c(c1)OCCO2 | n | n | n | n | n | 61
Nc1ccn(C2OC(CO)C(O)C2O)c(=O)n1 (stereo not drawn) | x | n | n | n | n | n
CC(C)c1nc(N(C)S(C)(=O)=O)nc(-c2ccc(F)cc2)c1/C=C/[C@H](O)C[C@@H](O)CC(=O)O | x | n | x | x | x | n
Oc1ccc2ccccc2c1N=Nc1ccccn1 | n | n | n | n | n | n
COc1cc(OC)c2c(-c3cccc(-c4ccc(CO)cc4)c3)cc(=O)oc2c1 | 70 | x | n | n | n | x
COc1ccccc1-c1ncn(Cc2cccc(-c3ccccc3)c2)c1CC(C)C | x | n | x | x | n | n
CCOC(=O)c1ccc(-c2ccc(N3C(c4cccc(OC)c4)=Cc4ccc(F)cc4C3CC(C)=O)cc2)cc1F (stereo not drawn) | x | n | x | x | n | 60
COc1ccc(C(C)=O)cc1CSC(=S)N1CCSCC1 | x | n | x | x | x | n
O=C(CC(Nc1ccc(Cl)cc1Cl)C(=O)O)c1ccccc1 (stereo not drawn) | n | n | 64 | 63 | n | n
CN(c1nc2ccccc2[nH]c1=O)C1CCCCC1 | 57 | n | n | n | n | n
CCn1c(SCC(=O)Nc2nc(-c3ccc(C)cc3)cs2)nnc1-c1ccccc1O | n | 48 | n | n | n | n
Cc1cccc(NC(=O)n2ccc3ccc(-c4ccc5cc[nH]c5c4)cc32)c1 | x | n | x | x | x | n
CCN(C(=O)COC(=O)c1ccc(Sc2ncn[nH]2)c([N+](=O)[O-])c1)c1ccccc1C | x | n | x | x | x | n
CC(C)(CNC(=O)c1cc2c(s1)CCCC2)N1CCOCC1 | n | n | n | n | n | n
COc1cc(C=CC(=O)c2cc(OC)c(OC)c(OC)c2)cc(OC)c1OC | n | n | 64 | n | n | 68
C[n+]1cn(CC(O)COCc2ccccc2)c2ccccc21 (stereo not drawn) | n | n | n | n | n | n
O=C(C1=NN[C@@H]2C(=O)N(c3cccc(C(F)(F)F)c3)C(=O)[C@H]12)c1ccc2ccccc2n1 | n | n | n | n | n | 59
CCn1cc(C(=O)N[C@H](C(=O)NCCCn2ccnc2)C(C)C)c(=O)c2cc3c(cc21)OCO3 | n | n | n | n | n | n
COc1ccc2nc(NN=C(C)c3ccccn3)cc(C)c2c1 | 79 | n | n | n | n | n
CCCCOCC1CN(CCCC)S(=O)(=O)c2c(cccc2N(C)S(=O)(=O)c2ccc(C)cc2)O1 (stereo not drawn) | x | n | x | x | x | n
